# Source: ChEMBL document CHEMBL4513216, “Probing the Open Global Health Chemical Diversity Library for Multistage-Active Starting Points for Next-Generation Antimalarials” (ACS Infect Dis, 2020)
# Hit rate of the full screen: of about 69,000 compounds, about 8,600 (12%) showed an effect of 50% or more. This is one part of a sample in which strong results are shown more often than they occur.
# Tested on: Plasmodium berghei
# Test: Screen against P. berghei liver stage (PbLuc), transformed with Luciferase, at 10uM
# Format: functional, HepG2
# Details: tested at 10 uM
row,Compound,INHIBITION
1,Nc1cc(N2CCCC(COc3ccc(F)cc3)C2)nc(N)n1 (centres undefined),79.5%
2,Cc1nc(C2CCCN(C(=O)CCCn3cccn3)C2)sc1C (centres undefined),-23.9%
3,Cn1cc(N2C[C@@H]3CN(Cc4ccccn4)C[C@@H]3C2=O)cn1,34.9%
4,CCCN1CCC(CNC(=O)C2(c3ccccc3)CCC2)C1 (centres undefined),42.9%
5,CC1(C(=O)NC2CCCC2)CCCN(c2ncccn2)C1 (centres undefined),0.301%
6,Fc1ccc(N2CCN(CCCc3cn[nH]c3)CC2)cc1,31.6%
7,CC(=O)N1CCC(Cc2cccc(-c3c(C)noc3C)n2)C1 (centres undefined),8.53%
8,CS(=O)(=O)N1C[C@H]2CNC[C@@]2(C(=O)NCCCc2ccccc2)C1,73.5%
9,Cc1noc(C)c1C(=O)NCCSCc1cccs1,29.5%
10,Cc1ccc(C2CCCN(S(C)(=O)=O)C2)nc1 (centres undefined),6.75%
11,CS(=O)(=O)c1ccc2c(c1)N(C(=O)c1cccc(F)c1)CCC2,9.63%
12,Cc1cc(NCCNc2cccnc2)nc(N)n1,36.8%
13,CCC(=O)Nc1cccc(OCC(=O)N2CC=CC2C(C)C)c1 (centres undefined),-16.6%
14,Cc1cccc(CNC(Cc2ccsc2)c2nc(C)c(C)s2)n1 (centres undefined),91.6%
15,c1nc2c(c(NC3CCc4ncnn4C3)n1)CCC2 (centres undefined),76.7%
16,COc1cc(C(=O)N2CCCC2c2noc(C(C)C)n2)on1 (centres undefined),-2.143%
17,CNC(=O)[C@H]1C[C@H]2CN(Cc3ccc(OC)cc3)C[C@@H]1O2,8.66%
18,CC(C)Oc1ncnc2c1CCN(Cc1ccc(F)cc1)CC2,60.3%
19,Cc1ccc(N2CCC3(CCN(C(=O)C4CCOC4)CC3)CC2)nn1 (centres undefined),-45.8%
20,COc1cc(N2CCC3(CC2)CC(N2CCN(C)CC2)CO3)ncn1 (centres undefined),26%
21,Cc1ccc(F)c(NS(=O)(=O)c2cc(C(=O)O)oc2C)c1,12.7%
22,CS(=O)(=O)NCCC1CCCCN1C(=O)NCc1ccccn1 (centres undefined),4.13%
23,CC(O)c1cn(CC2CCN(C(=O)c3cccc(N(C)C)c3)CC2)nn1 (centres undefined),55.7%

row,Compound,INHIBITION
1,CCOc1cc(CN(C)CCCO)ccc1OC(F)F,31.4%
2,Cc1nc(CN(C)C2CCN(CC3CCCC3)C2)no1 (centres undefined),-22.9%
3,c1cnc(N2CCCC3(COCCN(c4nncs4)C3)C2)cn1 (centres undefined),17.5%
4,Cc1nc(CO[C@@H]2CN(Cc3cccs3)[C@@H]3COC[C@@H]32)cs1,-33.3%
5,Clc1ccc(C2(CNC3=NCCN3)CC2)cc1,56.6%
6,Cc1cc(CCC(=O)N(C)C)nc(C2CCCCN2)n1 (centres undefined),26.3%
7,COc1ccc2cc(C(=O)NCCc3nc(C)no3)[nH]c2c1,-1.79%
8,Cc1n[nH]c(C)c1CCC(=O)N[C@@H]1CCC[C@@H](Oc2ccccc2)[C@@H]1O,-18.8%
9,Cc1ccc(OCC(O)CN2CCC(Cn3cc(C)cn3)CC2)cc1 (centres undefined),33.3%
10,Cc1cc(C(=O)NC2CCCc3c2cnn3-c2cccc(C)c2C)[nH]n1 (centres undefined),91%
11,Cc1nnc([C@H]2C[C@H]3OCC[C@H]3N(S(=O)(=O)N(C)C)C2)o1,54.1%
12,CC(C)c1cc(=O)[nH]c(-c2ccccc2CN2CCCCCC2)n1,23.1%
13,Cc1cccc(N2CC[C@@H]3CN(Cc4csc(C)n4)CCO[C@@H]3C2)n1,66.5%
14,COCC(=O)N1Cc2nccn2CC(Cn2ncccc2=O)C1 (centres undefined),19.4%
15,CS(=O)(=O)CCN(CCCO)C1CCc2ccccc21 (centres undefined),18.3%
16,Cc1nnc(SC2CCN(c3sccc3C#N)C2=O)[nH]1 (centres undefined),40.7%
17,CNc1cncc(C2CCN(S(C)(=O)=O)CC2)n1,12.8%
18,Cc1nccn1-c1cccc(N2CCC(OCC3CCCCO3)CC2)n1 (centres undefined),95.9%
19,CC1CCN(C(=O)NCCc2cc(F)ccc2F)C1 (centres undefined),-21.2%
20,CCn1cnnc1CNC(=O)N1CCN(c2ccccc2O)CC1,36.1%
21,Cc1noc(C)c1CN1Cc2cnn(C)c2C(COCC2CC2)C1 (centres undefined),54.4%
22,CC1CCN(C(=O)C2(Cc3cc(C4CCOC4)no3)CCNCC2)CC1 (centres undefined),32.3%
23,N#Cc1ccc(C(=O)O)nc1C=Cc1cccc(Cl)c1,10.2%

row,Compound,INHIBITION
1,CCc1n[nH]c(C2CN(C(=O)c3cc4c(s3)CCC4)CCO2)n1 (centres undefined),-7.31%
2,COc1cccc(C2CCN(c3ccc4cc[nH]c4n3)C2)c1OC (centres undefined),89.9%
3,OCCOCCNCC1(c2ccc(F)cc2)CCOC1 (centres undefined),31.6%
4,O=S(=O)(c1cncc(F)c1)N1CCC2(CCOC2)C1 (centres undefined),-15.4%
5,CN(C)C(=O)[C@@H]1CCO[C@@H]2CCN(c3ncccn3)C[C@@H]21,8.85%
6,Cc1cc(NCCCC(F)(F)F)n2nc(C)cc2n1,42.3%
7,Cc1ccc(C(=O)NC2CCN(Cc3noc(C(C)C)n3)CC2)s1,7.44%
8,N#Cc1ccc(S(=O)(=O)N2CSCC2C(=O)NCC(F)(F)F)cc1 (centres undefined),-13.5%
9,COCCC(=O)N1CCCCC1c1ccc(F)cc1 (centres undefined),48%
10,CNc1cc(C)nc(NC2CCCN(C3Cc4ccccc4C3)C2)n1 (centres undefined),79.4%
11,CSc1ccccc1C(=O)N1CCOC(CCN(C)C)C1 (centres undefined),12.1%
12,Cc1cnn(CCC(=O)N2C[C@@H]3CC[C@H]2CN(CC(=O)N(C)C)C3)c1,38.5%
13,COCC(C)N1CCN(CCc2ccc3c(c2)CCO3)CC1 (centres undefined),51.9%
14,Cc1ccc(C2CSCCN2C(=O)c2ccncc2)cc1 (centres undefined),-2.39%
15,CNC(=O)NCC(=O)N1CCCC1Cc1cccc(F)c1 (centres undefined),10.6%
16,CC(C)CCN1CCC2(CNS(=O)(=O)c3cccnc3O2)C1 (centres undefined),67.3%
17,O=C(NCCN1CCOCC1)c1scnc1Cl,23.7%
18,CN(C)CC1CN(Cc2coc(-c3ccc(Cl)cc3)n2)CCO1 (centres undefined),72.9%
19,COc1cc(/C=C/c2ncc(C(=O)O)s2)cc(Cl)c1O,-20.9%
20,O=C(c1cocn1)N1C[C@@H]2CN(CC3CC3)CCO[C@@H]2C1,6.83%
21,OCc1cc2ccccc2nc1NCC1(O)CCC1,58.2%
22,Cc1ccccc1C1(CNc2nnc(C)c(C)c2C#N)CCOCC1,17.4%
23,CC(C)c1ncc2c(n1)CN(Cc1noc(-c3ccccc3)n1)CC2,45.7%

row,Compound,INHIBITION
1,CC(NC(=O)NCc1cccs1)c1ccc2c(c1)CCC(=O)N2 (centres undefined),-27.8%
2,O=C1N(CC2CC2)C(c2cncs2)NC12CCCC2 (centres undefined),49%
3,Cc1ccc(CN2CCC(n3cc(CN4CCC(O)CC4)nn3)CC2)s1,7.43%
4,Cc1csc(CCNC(=O)N2CCC(NC(=O)OC(C)(C)C)CC2)n1,13.3%
5,CN1CCc2c(C#N)c(NCCCN3CCOCC3)n3cnnc3c2C1,3.95%
6,Cc1ccc(CN2CCC3(CC2)CN(C(=O)c2cnccn2)CCO3)o1,-14.2%
7,Cc1ccc(CN(C)c2cc(N3CCCC3CO)ncn2)s1 (centres undefined),-21.4%
8,O=C(c1cnccn1)N1CCN(Cc2csc(-c3ccccc3)n2)CC1,59.4%
9,O=C(NCCCO)c1cc(-c2ccc3c(c2)CCO3)n[nH]1,-49.2%
10,CC1C(=O)NCCN1CCOc1ccc(C#N)cc1 (centres undefined),-17.2%
11,CCn1cc(NC(=O)NCC(O)COc2cccc(F)c2)cn1 (centres undefined),23.2%
12,CCOc1cc(C)nc(N2CCN(Cc3nccn3C)CC2)n1,12.2%
13,COc1ccc(S(=O)(=O)NCCCc2ccc(N(C)C)cc2)cc1Cl,41.9%
14,Cc1noc(C(C)C)c1C(=O)NCC(c1ccccc1)N(C)C (centres undefined),-7.35%
15,Cc1noc(C)c1CN1C[C@H](OCC(=O)N(C)C)[C@H]2OCCC[C@H]21,10.5%
16,COCCNC(=O)[C@H]1CN(Cc2nccs2)C[C@H]2OCC[C@@H]12,-3.19%
17,CN(Cc1cnn(C)c1)CC1CCCN1c1cccnn1 (centres undefined),5.7%
18,CC(C)[C@@H]1CN(Cc2cnc(C3CCCCC3)nc2)C[C@H]1C(=O)O,13.5%
19,CN(c1ccncn1)C1CC2(CCN(C(=O)c3cccs3)C2)C1 (centres undefined),42.1%
20,Fc1ccc2c(c1)C1(CCNCC1)CC2OCC1CC1 (centres undefined),-5.63%
21,CC(C)c1nccn1C1CCCN(C(=O)c2ccc3c(c2)COC3)C1 (centres undefined),-49.5%
22,COc1ncnc(N)c1CNCCOc1ccccc1Cl,21.3%
23,Cc1cccc(NC2CCN(C(=O)Nc3ccc(F)c(F)c3)CC2)n1,67.4%

row,Compound,INHIBITION
1,COCC(=O)NCCSCCOc1cccc(Br)c1,18%
2,CC(C)OCCCNC(=O)CN1CCN(c2nccs2)C(C)C1 (centres undefined),-27.5%
3,CC(C)c1nnc2n1CCN(C(=O)c1ccnc(N(C)C)c1)C2,42%
4,CCCc1cc(=O)n(CC(=O)NC(C)C)c(-n2nc(C)cc2C)n1,29.3%
5,CCc1cnc(N)nc1NCCC(=O)NC1CCCCC1,68.4%
6,O=C1[C@H]2CN(Cc3nccs3)C[C@H]2CN1c1ccsc1,32.4%
7,c1ccc(-n2ccc(CN3CCOC(Cn4cncn4)C3)n2)cc1 (centres undefined),7.08%
8,CC(=O)N(CCc1ccccc1)CC(=O)Nc1ccccc1C#N,45.8%
9,Cc1nocc1C(=O)N1CCOC2(COCCN(C(C)C)C2)C1 (centres undefined),20.6%
10,COc1cc2nc(C)n(CC(=O)NCC(C)C)c(=O)c2cc1OC,21.5%
11,CC(=O)N1Cc2cnc(C(C)(C)C)nc2C1,19.8%
12,c1ccc(COC[C@H]2CC[C@H]3[C@H](CCN3Cc3ccco3)O2)nc1,51.3%
13,CC(NCc1cc(O)c2cccc(F)c2n1)c1ccc(S(C)(=O)=O)cc1 (centres undefined),15.1%
14,Cc1cc(C)c2ncc(C#N)c(NC3CCN(CC(N)=O)CC3)c2c1,-5.705%
15,Cc1nc(C)c(C(=O)N2CCCC2(C)C(=O)NC2CCCC2)o1 (centres undefined),46.2%
16,Cc1cnn(CCNCC(O)c2ccc(S(C)(=O)=O)cc2)c1 (centres undefined),12.6%
17,COc1cc(CNCC(O)c2ccc(F)c(F)c2)cc2c1OCO2 (centres undefined),24%
18,NC(=O)C1CCN(C(=O)c2ccc(OCc3cscn3)cc2)CC1,56.85%
19,O=C1OCCN1CC(=O)N1C[C@@H]2CC[C@H]1CN(C(=O)c1ccccc1)C2,-12.6%
20,Cc1nn(C)c(N2CCOCC2)c1CNC1CCc2ccccc2C1 (centres undefined),35.7%
21,CC(C)Cn1cncc1-c1nc2c([nH]1)CC(C)(C)CNC2=O,-109%
22,O=C(CCNC(=O)C1CCCC1)NCc1ccccc1Cn1ccnc1,7.27%
